Out of some 320,000 compounds screened, about 2,100 (0.66%) were called active. Shown is part of a subset that was picked to be rich in actives. A number with no mark means an inactive call.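 How the source made its calls: active means inhibition above the mean inhibition of all tested compounds plus 3 SD, set per campaign (cut at about 40% in these data); inactive means the rest.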
molecular target: Induced myeloid leukemia cell differentiation protein Mcl-1 (Homo sapiens) (UniProt Q07820); test: inhibitors of MCL1 binding to BIM-BH3, primary screen, biochemical, fluorescence polarization (AID 2057); settings: GST-MCL1 / FITC-Bim-BH3 fluorescence polarization; at 10.9 µM; active compounds read high;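 further: 0% = DMSO wells and 100% = unlabeled Bim-BH3 peptide control; higher means more loss of mP so more displacement of Bim peptide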
Sequence (Q07820 whole entry, looked up): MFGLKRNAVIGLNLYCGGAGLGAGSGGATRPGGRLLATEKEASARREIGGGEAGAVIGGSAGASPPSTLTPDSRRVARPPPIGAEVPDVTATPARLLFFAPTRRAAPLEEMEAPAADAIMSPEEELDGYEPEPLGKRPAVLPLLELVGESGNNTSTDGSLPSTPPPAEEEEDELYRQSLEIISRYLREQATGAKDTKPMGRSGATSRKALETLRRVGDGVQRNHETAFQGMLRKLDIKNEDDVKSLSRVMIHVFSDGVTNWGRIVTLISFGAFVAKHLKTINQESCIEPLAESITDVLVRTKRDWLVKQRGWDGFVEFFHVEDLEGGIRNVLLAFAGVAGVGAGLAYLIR

SMILES | inhibition
COc1cc([C@H](Cc2ccccc2)NC(C)=O)oc(=O)c1 | 59.4% (active)
O=C(CCn1c(SCC(=O)c2ccccc2)nc2ccccc2c1=O)NCc1ccc(F)cc1 | 41.6% (active)
Cc1csc(NC(=O)CSc2nc(=O)n(CCCN(C)C)c3c2CCC3)n1 | -0.83%
O=c1[nH]c2ccccc2n2c(-c3ccccc3)nnc12 | 57% (active)
COc1ccc(N2CC(C(=O)N[C@@H](C)C(=O)N3CCCCC3)CC2=O)cc1 (stereo partly specified) | 3.6%
O=C(O)c1cc(Cl)c(Cl)cc1C(=O)Nc1cccc2ncccc12 | -1.24%
COC(=O)/C=C\C(=O)Nc1cccc([N+](=O)[O-])c1 | 2.27%
CC(C)(C)c1ccc(/C=C2\Oc3c(ccc(O)c3CN3CCN(CCO)CC3)C2=O)cc1 | 49.7% (active)
CCOc1ncccc1C(=O)N(C)CC(=O)Nc1ccc(F)cc1 | -10.5%
C#CCNC(=O)[C@H](Cc1ccc(C(=O)c2ccccc2)cc1)NC(=O)OC(C)(C)C | -1.48%
Cc1cc2ccccc2n1CCC(=O)O | 49.7% (active)
O=C(COC(=O)c1cccc(Br)c1)Nc1cccc2c1C(=O)c1ccccc1C2=O | -1.24%
Cc1cc(C)c[n+](-c2nc3ccccc3nc2[N-]S(=O)(=O)c2cccs2)c1 | 3.38%
O=C(CNC(=O)Cc1ccccc1)N=Nc1c(O)[nH]c2ccc(Br)cc12 | 4.04%
COCc1c(N)c(C)nc(Cl)c1C#N | 8.83%
COc1ccccc1N1CCN(C(=O)c2cc(=O)c3cc(C)cc(C)c3o2)CC1 | 0.82%
Cc1nc(-c2ccc(F)cc2)c(CC(=O)N2CCN(S(=O)(=O)c3ccc(F)cc3)CC2)s1 | -0.35%
O=C(O)c1ccc2c3c(cccc13)C(=O)N(OS(=O)(=O)c1ccccc1)C2=O | -8.23%
CCCCNc1nc2ccccc2nc1NS(=O)(=O)c1cccs1 | 2.76%
COc1ccc(OCC(=O)NCCS(=O)(=O)N2CCN(c3ccc(F)cc3)CC2)cc1 | 2.8%
COC/C=C/C1=CC2=CC(=O)C(C)(OC(=O)CCC(=O)OC)C(=O)C2=CO1 (stereo unspecified) | 64.3% (active)
C1=C(N2CCOCC2)/C(=C/c2nc3ccccc3[nH]2)CC1 | 105% (active)
CC(OC(=O)c1ccc2noc(-c3ccccc3)c2c1)C(N)=O (stereo unspecified) | -8.19%
O=C(CCS(=O)(=O)c1ccc(Br)cc1)NCCc1ccc(Cl)cc1 | -2.54%

SMILES | inhibition
CCC1SC2=NCCN2C1(O)c1ccc(Cl)cc1 (stereo unspecified) | 7.57%
C=CCOC(=O)C1=C(C)N=C2SCCC(=O)N2C1/C=C/c1ccccc1OC (stereo unspecified) | -0.33%
COc1ccc(Cl)cc1NC(=O)CCS(=O)(=O)c1cc2c(cc1C)NC(=O)CO2 | 8.54%
O=C(O)c1ccccc1N=N/C(=N/Nc1cc(S(=O)(=O)O)ccc1O)c1ccccc1 | 62% (active)
CCC(C)(C)NC(=O)c1cc([N+](=O)[O-])ccc1N1CCCCC1 | -1.47%
O=C(COC(=O)C1CCN(S(=O)(=O)c2ccc3c(c2)OCCO3)CC1)Nc1ccccc1OC(F)F | 0.49%
COc1ccc(Nc2ccc([N+](=O)[O-])cn2)cn1 | 48.7% (active)
CN(C)S(=O)(=O)c1ccc(N/C=C(\[N+](=O)[O-])S(=O)(=O)c2ccccc2)cc1 | 2.14%
CCN1CCN(CC(=O)c2cc(OC)c(OC)c(OC)c2)CC1 | 0.87%
CCOC(=O)c1ccccc1CN1C(=O)c2ccccc2S1(=O)=O | 3.41%
CNC(=O)N1c2ccccc2C=Cc2ccccc21 | -1.86%
COC(=O)c1sc(C(F)(F)F)c(-c2ccccc2)c1S(=O)(=O)N(C)C | 4.01%
CCCOc1ccc(C2c3c(oc4cc(C)c(C)cc4c3=O)C(=O)N2CCCN2CCOCC2)cc1 (stereo unspecified) | 14.2%
N/C(=N\S(=O)(=O)c1cc(C(F)(F)F)cc(C(F)(F)F)c1)c1cccs1 | 5.69%
CN(C(=O)COC(=O)CNC(=O)C12CC3CC(CC(C3)C1)C2)c1ccccc1 | -5.29%
O=C(NCc1ccccn1)c1ccc2nc(-c3ccco3)c(-c3ccco3)nc2c1 | 106% (active)
CC(=O)NC(C)(C)C1CC=C(C)/C(=N\O)C1 (stereo unspecified) | -0.57%
COC(=O)CN(c1cccc(C(C)=O)c1)S(C)(=O)=O | 0.97%
CC(=O)Nc1cccc(C(=O)OCC(=O)c2ccc3c(c2)OCO3)c1 | 0.4%
C=C1c2c(Cl)ccc(O)c2C(O)=C2C(=O)[C@]3(O)C(O)=C(C(N)=O)C(=O)[C@@H](N(C)C)[C@@H]3[C@@H](O)C12 (stereo partly specified) | 87.2% (active)
COc1ccc(CC(=O)Nc2c3c(nn2-c2cccc(Cl)c2)CS(=O)C3)cc1 (stereo unspecified) | -2.25%
CCOC(=O)C1CCCN(C(=O)COc2ccc(N(C)S(=O)(=O)c3ccc(C)cc3)cc2)C1 (stereo unspecified) | -2.82%
Cc1ccc(NC(=S)NC(=O)c2ccc(-c3ccccc3)cc2)cc1 | 4.74%
COc1ccc(C2CC(c3ccc(C)cc3)Nc3nc(N)nn32)cc1 (stereo unspecified) | -0.86%

SMILES | inhibition
Oc1cc2c(cc1O)CN(C(=S)NCCc1ccc(Cl)cc1)CCC2 | 34.4%
CCCCn1c(N)c(N(CCOC)C(=O)c2sc3ccccc3c2Cl)c(=O)[nH]c1=O | -3.09%
COC(=O)C[n+]1cccc2ccccc21 | 195% (active)
COCCNC(=O)Nc1ccc2nc(-c3ccco3)c(-c3ccco3)nc2c1 | 131% (active)
Cc1cc2oc3ccc(NCCC4CCCN4C)cc3c(=O)c2cc1C (stereo unspecified) | 41.8% (active)
O=C1c2ccccc2C(=O)N1c1cccc2ccccc12 | 2.1%
CN(C(=O)COC(=O)c1cc(=O)[nH]c2ccccc12)C1CCCCC1 | 1.49%
O=C(NN1C(=O)C2C(C1=O)C1C=CC2C12CC2)c1ccccc1Cl (stereo unspecified) | 1.2%
CCC(=O)c1cc(F)ccc1OCC(=O)Nc1ccc2c(c1)OCCO2 | -2.34%
O=C(NNS(=O)(=O)c1ccccc1)c1cnn(-c2ccc(Cl)cc2)c1C(F)(F)F | 6.42%
O=[N+]([O-])c1cc(Cl)cc(/C=N/NC(=S)Nc2cc(S(=O)(=O)N3CCOCC3)ccc2Cl)c1O | 52.5% (active)
O=C(O)c1cc(S(=O)(=O)N2CCCCCC2)c(Cl)cc1Cl | 4.06%
CN(CC(=O)NC1CCN(Cc2ccccc2)CC1)S(=O)(=O)c1ccc(Cl)s1 | 3.17%
CC1(C)Cc2c(C#N)c(SCc3nc4ccccc4[nH]3)nc(N3CCOCC3)c2CO1 | 3.45%
COc1ccc(-c2ccc(OC(=O)NC3CCS(=O)(=O)C3)cc2)cc1 (stereo unspecified) | 5.93%
O=C(CCNC(=O)C1CCN(S(=O)(=O)c2ccccc2)CC1)NC1CC1 | 1.06%
COc1ccc2nc(N3CCCC(O)C3)c(C#N)cc2c1 (stereo unspecified) | 26.1%
COc1ccccc1N1CCN(S(=O)(=O)CCNC(=O)c2ccc(OC(C)C)cc2)CC1 | -5.21%
N/C(=N\OC(=O)CCc1ccccc1)c1ccc(Cl)cc1 | 64.4% (active)
CC1(C)CC(=O)C2=C(C1)NCN(CCCN1CCOCC1)C2 | -0.98%
C/C(=N\NC(=O)c1ccoc1C)c1ccccc1O | 4.86%
CCCn1c(C2CCCN2c2nc(-c3ccc(OC)cc3)cs2)nc2ccccc21 (stereo unspecified) | 11.8%
COc1ccc(OC)c2[nH]c(=O)c(CCNC(=O)C(=O)c3c[nH]c4ccccc34)cc12 | 7.82%

— PubChem BioAssay AID2057 (The Scripps Research Institute Molecular Screening Center, 2009)
